# According to PubChem BioAssay (NCATS):
# Results filed as inconclusive are left out. Activity calls are given as the source filed them. The call rests on the fitted dose curve; in most records, active means well fitted cell-killing curve with a large enough effect; inconclusive means small, poorly fitted or top-dose-only effect, or effect the other way; inactive means no such curve, though single readings can be large or run the other way.
# Assay: Quantitative High-Throughput drug screen in 47 multiple myeloma cell lines against the NCATS MIPE library collection: FR4_PLB cell viability assay (AID 1918924; further: nearly all actives have a fitted effect of over 35% in size;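 on viability (% of DMSO control): 100% = DMSO-treated cells and 0% = wells with media only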)
# Settings: FR4_PLB myeloma cells viability, CellTiter-Glo ATP, 48 h; series mostly up to 45.8 µM; viability (% of DMSO control): at the top concentration
# Summary of the method: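 Inhibition of cell viability is measured here. Each line was plated at 500 cells per well, treated with MIPE 4.0 drugs, kept 48 hours at 37C, then assayed for ATP content by CellTiter-Glo luminescence.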
# Potency means the concentration at half of the fitted maximal effect.
Compound,viability (% of DMSO control),Potency
Fc1ccc(Cl)cc1-c1nc(Nc2ccncc2)c2nccnc2n1,127% (inactive),
COCCNCCCn1c(C(=O)CF)c(-c2ccc(C)cc2)c2c(N)ncnc21,,13.2 µM (active)
O=C1CCCC2=C1C(c1[nH]ncc1Cl)N=C(Nc1nc3ccccc3o1)N2 (stereo unspecified),106% (inactive),
CCOc1cc(N2CCC(O)CC2)ccc1Nc1ncc2c(n1)N(C)c1ccccc1C(=O)N2C,,11.8 µM (active)
COc1ccc2c3n(c(=NC(=O)c4cccnc4)nc2c1OC)CCN3,,16.6 µM (active)
Cc1c(CCOc2ccc(C(=O)O)cc2)c2cc(Cl)ccc2n1C(c1ccccc1)c1ccccc1,102% (inactive),
COc1ccccc1-c1cccc(-c2c(O)c3cc(C#N)c(Cl)cc3[nH]c2=O)c1,88.2% [at 92.2 µM] (inactive),
CCn1c(-c2nonc2N)nc2c(C#CC(C)(C)O)ncc(OC[C@H]3CCCNC3)c21,,14.8 µM (active)
Oc1cccc(-c2nc(N3CCOCC3)c3oc4ncccc4c3n2)c1,,0.0762 µM (active)
CS(=O)(=O)Oc1ccc2c(NC(N)=O)c(C(=O)c3ccc(Cl)cc3Cl)oc2c1,104% (inactive),
S=C(NCc1ccc2c(c1)OCO2)N1CCN(c2ncnc3c2oc2ccccc23)CC1,,27 µM (active)
CC(c1cc2ccccc2s1)N(O)C(N)=O (stereo unspecified),103% (inactive),
COc1ccc(CCN2CCN(CCCc3ccccc3)CC2)cc1OC,115% (inactive),
COc1nc(-c2ccc3c(c2)OCO3)n(-c2ccc(NC(=O)CSc3ccccc3)cc2)n1,107% (inactive),
O=C(O)[C@@H](c1ccc(OCc2ccc3ccccc3n2)cc1)C1CCCC1,103% (inactive),
CCc1cc(Nc2nccc(-c3c(-c4ccc(OC)c(C(=O)Nc5c(F)cccc5F)c4)nc4ccccn34)n2)c(OC)cc1N1CCC(N2CCN(S(C)(=O)=O)CC2)CC1,,20.9 µM (active)
